IDH1 R132H inh: qHTS for Inhibitors of mutant isocitrate dehydrogenase 1 (IDH1): qHTS; Isocitrate dehydrogenase [NADP] cytoplasmic (Homo sapiens), O75874; IDH1-R132H enzyme, NADPH consumption, diaphorase/resazurin fluorescence; Potency, µM (doses to about 76.6 µM), without a hit: at the highest dose activity change, negative = inhibition, actives largely listed as inhibitors; 390,000 compounds, 0.093% hits; further: potency means the concentration at half of the fitted maximal effect; on the % scale 0 is the no-effect control and ±100 the full control effect; nearly all actives have a fitted effect of over 65% in size
Target sequence (O75874 whole entry R132H, stated change not applied): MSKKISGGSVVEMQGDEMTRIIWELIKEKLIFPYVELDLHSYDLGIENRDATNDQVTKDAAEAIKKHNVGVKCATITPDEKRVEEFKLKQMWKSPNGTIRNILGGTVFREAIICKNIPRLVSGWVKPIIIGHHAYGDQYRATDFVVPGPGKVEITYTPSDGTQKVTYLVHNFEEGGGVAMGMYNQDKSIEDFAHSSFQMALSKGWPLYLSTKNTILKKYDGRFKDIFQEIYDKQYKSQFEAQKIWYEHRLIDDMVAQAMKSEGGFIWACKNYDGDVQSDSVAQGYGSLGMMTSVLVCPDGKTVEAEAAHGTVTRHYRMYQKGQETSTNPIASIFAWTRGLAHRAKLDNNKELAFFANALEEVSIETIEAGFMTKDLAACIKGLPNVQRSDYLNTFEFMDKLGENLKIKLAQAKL
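IDH1-R132H (0.5 ug/mL) preincubated 30 min with compound, then NADPH (0.016 mM) and alpha-KG (2 mM) added; 80 min at RT, pH 7.5. Remaining NADPH coupled via diaphorase/resazurin to fluorescence (540/590 nm); concentration-response curves normalized to no-enzyme control.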
HepG2 viability: qHTS for Inhibitors of TGF-b: Cytotox Counterscreen | HepG2 CAGA-GFP viability, ATP luminescence, 18 h | Potency, µM (top dose mostly 46.1 µM), inactives show top-dose activity change, negative = cytotoxicity, most hits filed as cytotoxic | 410,000 compounds, 0.76% hits | AID 588856, 2011; further: potency means the concentration at half of the fitted maximal effect
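CellTiter-Glo luminescence gave cytotoxicity after 18 hours at 37 degrees C. The cells were HepG2 CAGA-GFP in 1% FBS DMEM, stimulated with 500 pg/mL TGF-beta after compound addition. %Activity was normalised to no-cell wells (complete cell-killing) and DMSO (no toxicity), and curves were fitted and classified.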
LDHA inh: qHTS assay for inhibitors of human lactate dehydrogenase; L-lactate dehydrogenase A chain (Homo sapiens), P00338; purified LDHA, NADH/diaphorase-resazurin fluorescence; stronger effect = lower value; activity change, % (values are at about 110 or 230 µM); 480,000 compounds, 0.15% hits; in the data active means activity change below about -30%; inconclusive means mostly about -25% to -30%;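 further: plate controls were DMSO wells for no effect and wells without enzyme for full effect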
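LDH5 2 nM; NADH 0.06 mM, pyruvate 0.2 mM; 200 mM Tris pH 7.4, EDTA, Tween-20; 5 min RT. Detection: diaphorase 0.133 mg/mL + resazurin 37 µM, fluorescence ex540/em590 at 0 and 20 min; normalized to enzyme-free and DMSO wells.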
S2 tox: Viability Counterscreen for Primary qHTS for Inhibitors of ATXN expression; S2 cells (HEK-293 line with an ATXN2-luciferase reporter) viability, CellTiter-Fluor protease fluorescence, 24 h; Potency, µM (titrated, usually from 56.7 µM), actives largely listed as cytotoxic; 400,000 compounds, 0.49% hits; further: potency means the concentration at half of the fitted maximal effect; nearly all actives have a fitted effect of over 40% in size
TGFb SMAD3 inh: qHTS for Inhibitors of TGF-b | HepG2 CAGA-GFP TGF-b/SMAD3 reporter, GFP fluorescence, 18 h; TGF-beta stimulated, 500 pg/mL final | Potency, µM (titrated, usually from 46.1 µM), for the others: top-dose activity, negative = inhibition, most hits filed as inhibitors | 410,000 compounds, 1.2% hits; further: potency means the concentration at half of the fitted maximal effect; on the % scale 0 is the no-effect control and ±100 the full control effect; nearly all actives have a fitted effect of over 65% in size
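HEPG2 CAGA-GFP reporter cells (1000/well, DMEM with 1% FBS) received compounds, then recombinant TGF-beta at 500 pg/mL final for 18 hours at 37 degrees C. Per-cell GFP summed per well was normalised to unstimulated and stimulated DMSO controls before curve fitting.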
ATXN2 expr inh: Primary qHTS for Inhibitors of ATXN expression; HEK-293 ATXN2-luciferase reporter, luminescence, 24 h; Potency, µM (highest dose often 57 µM), for the others: top-dose activity change, negative = inhibition, usual class: inhibitors; 360,000 compounds, 0.72% hits; AID 1745845, 2022; further: potency means the concentration at half of the fitted maximal effect; on the % scale 0 is the no-effect control and ±100 the full control effect; nearly all actives have a fitted effect of over 55% in size
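qHTS (up to 57 uM final) was run with 24 h compound exposure of reporter cells at 37 °C. Each well was multiplexed: SteadyGlo luminescence measured ATXN2-luciferase expression after a fluorogenic Gly-Phe-AFC viability readout (25 uM final).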
* = called active by the depositor; i = inactive; ? = inconclusive; . = no result given. The list is not random: actives were taken first. Their share in the collection is about 2.2%. Unless noted, the call rests on the fitted dose curve; in most records, active means well fitted curve in the direction sought with a large enough effect; inconclusive means small, poorly fitted or top-dose-only effect, or another doubt; inactive means no such curve, though single readings can be large; an effect the other way counts as inactive or inconclusive.

SMILES | IDH1 R132H inh | HepG2 viability | LDHA inh | S2 tox | TGFb SMAD3 inh | ATXN2 expr inh
COc1cc(/C=C(\C#N)c2nc3ccccc3[nH]2)cc(Br)c1OCc1ccc(F)cc1 | -1% | -28% | -4 | i | 6% | -11%
CNc1cc(CSC)nc(SCc2ccc(Cl)cc2Cl)n1 | 1% | -37% | 8 | i | ? | -12%
CCOc1ccccc1C(=O)N[C@H](C(=O)OCc1cc(=O)oc2cc(C)ccc12)C(C)C | 4% | 0% | -9 | i | ? | -22%
Cc1c(C(=O)O)c(O)cc2c1C(=O)c1c(O)c([C@@H]3O[C@H](CO)[C@@H](O)[C@H](O)[C@H]3O)c(O)c(O)c1C2=O | -2% | -9% | 12 | 18µM* | -19% | 0%
CC1=NNC(=O)/C1=C\c1cn(-c2ccccc2)nc1-c1ccc(Cl)cc1 | ? | -94% | 0 | . | 3.5µM* | 13µM*
O=C(CS(=O)c1ccc(C(F)(F)F)cc1[N+](=O)[O-])Oc1ccccc1 (configuration not stated) | 8% | 3.5µM* | 13 | ? | ? | ?
Cc1cccc(OCC(=O)NCC(=O)N/N=C/c2cc(Br)cc(Br)c2O)c1 | -3% | -15% | -8 | i | -4% | 14µM*
CCOc1ccc(OCCCCNC(C)(C)C)cc1 | 1% | -8% | -16 | i | 1% | .
O=C(c1cccs1)N1C[C@@H](n2cc(C3CC3)nn2)[C@H](O)C[C@@H]1c1ccccc1 | -12% | -18% | -37* | i | -9% | -4%
COC(=O)[C@@]1(Sc2ccc(C)cc2)CC(=O)N[C@@H]1c1ccccc1 | . | . | 1 | i | . | 0%
CCOC(=O)C1=CCN(S(=O)(=O)c2ccc(C)cc2)C1c1ccccc1 (configuration not stated) | . | -29% | -2 | ? | 7% | -20%
Cc1ccc(NS(=O)(=O)c2ccc(-c3cnc(C4CC4)o3)cc2)cc1N(C)C | 10% | -32% | 3 | i | 10µM* | ?
CC(C)CCn1c(/C=C/c2ccccc2)nc2ccccc21 | -13% | 10µM* | -2 | ? | ? | -9%
COc1ccc(CNCc2cn(-c3cccc(F)c3)nc2-c2ccc(C)o2)cc1 | -5% | -102% | 3 | ? | 13µM* | .
O=C1CCC(C(=O)N2CCCC(N3CCN(c4cccc(C(F)(F)F)c4)CC3)C2)=NN1 (configuration not stated) | -3% | 2% | 0 | i | -1% | 1%
O=Nc1ccc(NO)c2ccccc12 | -9% | -155% | 29 | i | 13µM* | .
CCn1cc(S(=O)(=O)c2ccc(C)cc2)[nH]c1=O | 3% | 12% | -7 | i | 11% | 1%
CCOc1ccc(N(CC(=O)NCc2ccc(C)cc2)S(=O)(=O)c2c(C)noc2C)cc1 | -3% | 1% | -9 | i | -31% | -9%
O=C(Cn1cc(C(=O)C(F)(F)F)c2ccccc21)Nc1ccccc1F | 0% | 11µM* | -2 | ? | 9% | -45%
COc1ccc(-c2n(CC(=O)OC3CC(C)CCC3C(C)C)c3ccccc3[n+]2C)cc1 (configuration not stated) | 3% | 11µM* | 1 | ? | 5µM* | 7.5µM*
COC(=O)[C@@]12C[C@@H](CC(=O)NCCc3ccccc3OC)C(=O)N(Cc3ccccc3)C1=CCC(C)(C)C2 | . | . | 6 | . | . | .
CC(C)C[C@H](NC(=O)c1[nH]cnc1C(=O)Nc1ccccc1F)C(=O)OC(C)(C)C | -4% | 11µM* | 5 | ? | ? | ?
CCOC(=O)c1cccc(NS(=O)(=O)c2cc(-c3cnc(C4CC4)o3)ccc2C)c1 | 2% | -49% | 0 | ? | 18µM* | -32%
Cc1ccc(O)c(-c2cc3ccccc3[nH]2)c1 | 9% | -64% | 10 | i | 16µM* | 51%
CCSc1nnc(NC(=O)NC(CC)(C(F)(F)F)C(F)(F)F)s1 | -2% | -86% | -4 | ? | 13µM* | ?
SMILES | IDH1 R132H inh | HepG2 viability | LDHA inh | S2 tox | TGFb SMAD3 inh | ATXN2 expr inh
COc1cc2c(cc1OC)C1=C(C#N)CC/C(=N\S(=O)(=O)c3cccc(Cl)c3)N1CC2 | 4% | -8% | -1 | i | 31% | -3%
Cc1cccc(OCc2ccc(-c3nc(C#N)c(NCc4cccnc4)o3)o2)c1 | -14% | -20% | 5 | 22µM* | ? | 28µM*
N/C(=N\OCc1ccccc1)c1nonc1N | 0% | -7% | -6 | i | 2% | 15%
NC(=O)CC(NC(=O)c1ccccc1)c1ccc(N2CCC(N3CCCC3)CC2)c([N+](=O)[O-])c1 (configuration not stated) | -9% | -2% | -5 | i | 1% | 4%
Cc1ccnc(NC(=O)c2ccc(S(=O)(=O)N3CCCCCC3)cc2)c1 | 4% | 2.2µM* | -2 | i | -23% | 33%
CN1OC[C@@H]2CN(C(=O)c3ccco3)[C@H](c3ccc(-c4ccc(C#N)cc4)cc3)C[C@@H]21 | -1% | -43% | -17 | i | -15% | -2%
Cc1ccccc1NC(=S)N=Nc1c(O)n(C)c2ccc(S(=O)(=O)N3CCOCC3)cc12 | 2% | -36% | 0 | i | 5.6µM* | -39%
CCOc1ccc(S(=O)(=O)N2CCCC(C(=O)NCc3ccccn3)C2)cc1Cl (configuration not stated) | 15% | -4% | -6 | i | 0% | -10%
Cc1c[n+]([O-])cc(C)c1Oc1ccccc1 | 5% | 0% | 2 | ? | 8% | 14%
CC(C)C[C@H](NC(=O)c1nc[nH]c1C(=O)NCc1ccccc1)C(=O)OC(C)(C)C | 0% | -80% | 5 | ? | 11µM* | ?
Cc1cccc(C(=O)Nc2nnc(S(=O)(=O)N(C)Cc3ccccc3)s2)c1 | 43% | -12% | -11 | i | -5% | 8%
COC(=O)N1C(=O)[C@@](c2ccc(OC)cc2)(C(C)C)N1C(=O)OC | -5% | -20% | -1 | ? | ? | -6%
CCOC(=O)N1CCC(c2cc(=O)n3[nH]c(C)c(-c4ccc(F)cc4)c3n2)CC1 | -3% | -38% | -1 | i | -25% | 32µM*
Cn1nc(-c2cccnc2)nc2c(=O)n(C)c(=O)nc1-2 | . | 2.8µM* | 20 | . | 2.2µM* | .
Cc1oc2ccc(O)c(CN(C)Cc3ccccc3)c2c1C(=O)Nc1ccccc1 | -10% | 1.8µM* | 6 | . | ? | .

Source: PubChem (National Center for Advancing Translational Sciences (NCATS))
